High-throughput results (PubChem BioAssay)
PLK1 PBD block = blocks phosphopeptide binding to human PLK1 polo-box domain. AID 720504. Potency, µM, without a hit: max response, negative = inhibition, usual class: inhibitors. Plk1 PBD binding of FITC phosphopeptide, fluorescence polarization. hit rate 2.8% among 360,000; further: series mostly up to about 57 µM; nearly all actives have a fitted effect of over 65% in size
VDR inhibitor = inhibitors of human vitamin D receptor; VDR-SRC2-3 peptide fluorescence polarization, 2 h; hit rate 0.93% among 400,000; Potency, µM, inactives show max response, negative = inhibition, hits mostly inhibitors
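The screen uses fluorescence polarization to detect compounds that interfere with recruitment of the SRC2-3 coactivator peptide to VDR; plates are read after 2 h at room temperature.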
DT40 TDP1 no CPT = qHTS for Inhibitors of human tyrosyl-DNA phosphodiesterase 1 (TDP1): qHTS in cells in absence of CPT. Potency, µM (series often up to 46.2 µM), inactives show at the top dose activity change, negative = growth inhibition, hits mostly inhibitors. AID 686978, 2013. DT40 Tdp1-/- hTDP1 cells, no CPT, ATP luminescence, 48 h. hit rate 15% among 420,000; further: nearly all actives have a fitted effect of over 55% in size
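A cellular qHTS used chicken DT40 cells lacking endogenous Tdp1 but carrying stably transfected human TDP1. Compounds were applied without camptothecin, and cell growth kinetics were judged by ATP-dependent luminescence after ≥48 hr.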
TDP1 cell CPT = growth inhibition of DT40 Tdp1-/-;hTDP1 cells with camptothecin (screen for TDP1 inhibitors); Potency, µM (series often up to 46.2 µM), for the others: at the highest dose activity change, negative = growth inhibition, hits mostly inhibitors; AID 686979; chicken DT40 Tdp1-/-;hTDP1 cells + 20 nM CPT, ATP luminescence, 48 h; hit rate 12% among 420,000; further: nearly all actives have a fitted effect of over 55% in size
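Cell growth measured by CellTiter-Glo luminescence after a minimum 48 h, 37 C compound exposure with 20 nM CPT in Tdp1-knockout DT40 cells stably expressing hTDP1, seeded 400/well; qHTS titration format.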
TDP1 block = blocks human tyrosyl-DNA phosphodiesterase 1. Q9NUW8. recombinant TDP1, AlphaScreen DNA substrate cleavage. Potency, µM (titrated, usually from 130 µM), for the others: top-dose activity change, negative = inhibition, actives largely listed as inhibitors. hit rate 0.28% among 350,000; further: nearly all actives have a fitted effect of over 40% in size
Target sequence (Q9NUW8 whole entry, looked up): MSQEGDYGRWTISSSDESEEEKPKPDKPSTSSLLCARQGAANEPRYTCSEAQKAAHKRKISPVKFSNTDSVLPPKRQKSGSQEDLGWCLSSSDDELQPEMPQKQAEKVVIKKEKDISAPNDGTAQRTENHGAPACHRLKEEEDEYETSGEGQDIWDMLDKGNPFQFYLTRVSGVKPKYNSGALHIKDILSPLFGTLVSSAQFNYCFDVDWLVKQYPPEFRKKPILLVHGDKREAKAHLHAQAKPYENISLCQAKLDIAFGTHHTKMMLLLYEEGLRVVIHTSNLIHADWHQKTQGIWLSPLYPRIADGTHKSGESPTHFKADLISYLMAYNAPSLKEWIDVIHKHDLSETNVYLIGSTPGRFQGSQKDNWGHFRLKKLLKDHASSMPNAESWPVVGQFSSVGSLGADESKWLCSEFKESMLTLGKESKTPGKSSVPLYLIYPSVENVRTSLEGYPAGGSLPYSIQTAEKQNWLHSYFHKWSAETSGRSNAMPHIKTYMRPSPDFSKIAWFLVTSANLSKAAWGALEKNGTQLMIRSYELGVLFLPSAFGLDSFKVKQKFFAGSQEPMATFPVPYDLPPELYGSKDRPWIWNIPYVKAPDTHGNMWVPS
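Recombinant human Tdp1 (E. coli-expressed, 1 nM final) preincubated with compounds 15 min at room temperature, then 5'-biotin/3'-phosphotyrosine-FITC DNA substrate (15 nM final) added for 5 min. AlphaScreen beads (10 ug/ml final) added 10 min; cleavage lowers signal.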
KAT2A inh = inhibitors of human GCN5L2 histone acetyltransferase | GCN5L2 HAT assay, ThioGlo1 CoA-SH fluorescence | hit rate 0.21% among 390,000 | Potency, µM (highest dose often 58.9 µM), without a hit: top-dose activity change, negative = inhibition, actives largely listed as inhibitors | AID 504327
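Fluorescence readout, Ex340nm/Em540nm: ThioGlo1 (50uM final) reacts with free CoA thiol released as 20nM GCN5L2 acetylates H3(1-25) peptide (75uM) using acetyl-CoA (70uM). Compound and enzyme sat 15 min beforehand; 20 min room-temperature reaction.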
* = called active by the depositor; ? = inconclusive; . = no result shown; ! = repeats disagree; [ ] = remark or other dose. An excerpt weighted towards active compounds, which were near 18% of everything screened. The call rests on the fitted dose curve; in most records, active means well fitted curve in the direction sought with a large enough effect; inconclusive means small, poorly fitted or top-dose-only effect, or another doubt; inactive means no such curve, though single readings can be large; an effect the other way counts as inactive or inconclusive. On the % scale 0 is the no-effect control and ±100 the full control effect; potency means the concentration at half of the fitted maximal effect.

SMILES	PLK1 PBD block	VDR inhibitor	DT40 TDP1 no CPT	TDP1 cell CPT	TDP1 block	KAT2A inh
CCC(=O)N1CCc2cc(Br)cc(S(=O)(=O)NCCc3ccccc3Cl)c21	.	-6%	21µM*	16µM*	3%	-12%
CCOc1ccc(C(=O)NCc2ccc3c(c2)CCN3C(=O)c2ccc(C)cc2)cc1OCC	.	13%	13µM*	12µM*	0%	-6%
COc1cccc(CN2CCC(c3nnc(SCC4CCCO4)n3C)CC2)c1O (stereo unspecified)	.	.	1%	-3%	.	.
COc1ccc(CC(=O)N(C)CC(=O)Nc2ccccc2SC)cc1	24µM*	?	?	?	-14%	-1%
COc1ccccc1NC(=O)C1=C(C)Nc2c(C(=O)Nc3cccc(C)c3)cnn2C1c1ccccc1C (stereo unspecified)	.	15%	?	?	4%	28µM*
O=C(Nc1ccccc1Cl)Oc1ccc(-c2ccccc2)cc1	-7%	-17%	-21%	-12%	.	-1%
O=C(CCN1C(=O)/C(=C/c2ccccc2F)SC1=S)NC1C=CS(=O)(=O)C1 (stereo unspecified)	-11%	8%	?	-7%	2%	0%
O=C(CNC(=S)N(Cc1ccccc1)Cc1ccccc1F)NCCc1ccc(Cl)cc1	-3%	-4%	?	23µM*	6%	-11%
CC(=O)c1ccc(Nc2c3ccccc3cc3occc23)cc1	.	0%	.	.	15%	0%
Cc1ccc(-c2nnc(Nc3ccc(Cl)cc3)c3ccccc23)cc1S(=O)(=O)NCC1CCCO1 (stereo unspecified)	.	-13%	21µM*	?	.	-10%
Cc1cccc(N2CCN(C(=O)c3cn(CC(C)C)c(=O)c4c3c3ccccc3n4C)CC2)c1C	.	?	5.2µM*	8.2µM*	0%	3%
CCn1c(=O)cc(OCC(=O)N2CCN(c3cccc(C)c3C)CC2)c2ccccc21	.	2%	7.3µM*	9.2µM*	6%	-7%
O=P(O)(O)OC(Cn1cncn1)(Cn1cncn1)c1ccc(F)cc1F	.	.	5%	16%	.	.
O=C(c1ccccc1F)N1CCN(Cc2nc3sc4c(c3c(=O)[nH]2)CCCC4)CC1	-6%	26%	-16%	2%	5%	-5%
Cc1cc(C)cc(N2CCn3c2nc2c3c(=O)n(Cc3c(F)cccc3Cl)c(=O)n2C)c1	.	13%	4%	14%	-4%	-5%
Cc1cccc(C)c1NC(=O)C1CCCN1C(=O)Nc1cccc(F)c1 (stereo unspecified)	1%	-11%	-3%	-12%	0%	3%
CCCC(=O)N1CCC1(C)C(=O)Nc1ccccc1C(C)(C)C (stereo unspecified)	-7%	.	-18%	0%	.	.
Cc1ccc(S(=O)(=O)N(CC2CO2)c2cccc([N+](=O)[O-])c2)cc1 (stereo unspecified)	-16%	6%	23µM*	12µM*	2%	-3%
CCN1C(=O)c2ccccc2Sc2ccc(NC(=O)Nc3cccc([N+](=O)[O-])c3C)cc21	.	7%	?	21µM*	7%	-23%
COc1ccc(N2C(=O)C(CC(=O)Nc3ccc(Cl)cc3)N(Cc3ccc4c(c3)OCO4)C2=O)cc1 (stereo unspecified)	.	-21%	?	?	6%	-3%
C=C(C)C1Cc2c(C)nn(-c3ccccc3)c2C1 (stereo unspecified)	-1%	10%	-19%	-16%	3%	2%
CCc1nnc(NS(=O)(=O)c2ccc(NC(=S)NC(=O)/C=C/c3ccccc3)cc2)s1	?	-30%	-18%	17%	.	-3%
CN(C)S(=O)(=O)c1cccc(NC(=O)COC(=O)/C=C/c2ccc([N+](=O)[O-])cc2)c1	-17%	-6%	?	?	2%	-4%
C[C@@H]1CN([C@@H](C)CO)S(=O)(=O)c2ccc(Br)cc2O[C@@H]1CN(C)C(=O)c1ccccn1	0%	.	4%	19%	.	.
Cc1ccccc1C(=O)Nc1ccc(Br)cn1	-5%	7%	21µM*	9.2µM*	1%	-3%
SMILES	PLK1 PBD block	VDR inhibitor	DT40 TDP1 no CPT	TDP1 cell CPT	TDP1 block	KAT2A inh
CCCCC[n+]1ccn(C2=C([O-])c3ccccc3C(=O)/C2=N\S(=O)(=O)c2ccc(Br)cc2)c1	-12%	-30%	?	10µM*	5%	-16%
CN1C(=O)/C(=C\c2ccccc2F)Sc2ccc(C(=O)NC3CCN(Cc4ccccc4)CC3)cc21	-10%	-24%	23µM*	18µM*	6%	-13%
Cc1cc(Cl)cc2sc(=S)[nH]c12	13µM*	?	-27%	-7%	.	.
O=c1n(Cc2ccc([N+](=O)[O-])cc2)c2ccccc2c2nc(-c3ccccc3)nn12	.	10%	?	7.3µM*	2%	0%
CCOC(=O)C1(C)CCN1C(=O)c1ccc(C(C)(C)C)cc1 (stereo unspecified)	-9%	.	21µM*	16µM*	.	.
O=C(C[n+]1cccc(NC(=O)c2ccccc2)c1)c1cccc([N+](=O)[O-])c1	-11%	-11%	?	?	1%	-10%
Cc1ccc(Cl)cc1-c1cc(C(=O)NCc2cccc(Cl)c2)[nH]n1	-4%	.	?	18µM*	.	.
CCc1nc2c(OCc3ccc(F)c(F)c3)cccn2c1N(C)C(=O)CC(C)C	4%	.	?	?	.	.
COc1ccccc1CNC(=O)Cc1c(C)c2c(cc(C)c3c(C)coc32)oc1=O	.	5%	-1%	6%	5%	-5%
O=C1C(Nc2ccccc2)=C(N2CCCCC2)C(=O)c2ccccc21	?	?	9.2µM*	18µM*	1%	-4%
O=C1C=C(Nc2ccccc2O)c2ccccc2C1=O	-12%	8%	3.3µM*	3.7µM*	11%	-11%
CCc1c(C2(O)CCCCC2)[nH]c2c(C(=O)OC)cc(Cl)cc12	-4%	-12%	?	?	.	-18%
Cc1ccc(-c2noc(C(C)NC(=O)c3ccco3)n2)cc1 (stereo unspecified)	.	8%	12µM*	16µM*	7%	-6%
CCCCN(CC)Cc1ccc(CNC(=S)Nc2c(C)cc(C)cc2C)o1	13µM*	-6%	?	2%	6%	-4%
Nc1nonc1-c1nc2ccccc2n1CC(=O)N/N=C/c1ccc(-c2cccc(C(=O)O)c2)o1	?	10%	-1%	-4%	14µM*	-13%
CNC1(c2nnnn2-c2ccccc2C)CCOC(C)(C)C1 (stereo unspecified)	15µM*	22µM*	?	?	-3%	1%
CC(Sc1cccc[n+]1[O-])C(=O)Nc1ccc(Oc2ccccc2)cc1 (stereo unspecified)	?	-8%	?	?	0%	0%
